Screen size: about 66,000 compounds; about 960 (1.5%) showed an effect of 50% or more. This excerpt belongs to a sample that is enriched for strong results.
System: Trypanosoma brucei
Test: Trypanosoma brucei 72 hour study
Type: functional, organism-based
Set-up: scale not given: in the data most compounds retested in dose-response had high values

Question: Which “Percent Effect” value (30.3 µM, […]) does the source give for Cc1ccsc1C(=O)N1CCC2(CC(N(C)c3ccncn3)C2)C1 (stereo not given) here?
Answer: The value was -9.037%.

Question: For O=C(Nc1ccc(F)cc1)N1C[C@H]2C[C@H](C(=O)N3CCCC3)[C@@H](C1)O2, which “Percent Effect” value (30.3 µM, […]) is on record?
Answer: Its value is -4.677%.

Question: Cc1cc(=O)[nH]c(-n2nc(-c3cccs3)cc2N)n1 was tested. Which “Percent Effect” value (30 µM, 30.03 µM) did it give?
Answer: Its value is -18.7%.

Question: For Cc1nc(-n2nc(-c3cccs3)cc2N)[nH]c(=O)c1C, which “Percent Effect” value (30 µM, 30.03 µM) is on record?
Answer: The value was 6.214%.

Question: With CCc1c(C)nc(-n2nc(-c3cccs3)cc2N)[nH]c1=O as the compound, how does the “Percent Effect” value (30 µM, 30.03 µM) read?
Answer: The value was 63.75%.

Question: Nc1c(N2CCOCC2)ncnc1N1CCOCC1 was tested. Which “Percent Effect” value (30.3 µM, […]) did it give?
Answer: The value was -8.78%.

Question: And the “Percent Effect” value (10 mM, 10 mM as filed; unlikely as a test dose)?
Answer: Its value is -35.44%.

Question: With CCN1CC2(CC1=O)CN(Cc1ccco1)CCN(C(=O)C(C)C)C2.O=C(O)C(F)(F)F (stereo not given) as the compound, how does the “Percent Effect” value (30 µM, 30.03 µM) read?
Answer: The value was 0.2286%.

Question: With Cc1ccc(CN(CCCn2ccnc2)Cc2c(F)cccc2F)s1.O=C(O)CC(O)(CC(=O)O)C(=O)O as the compound, how does the “Percent Effect” value (30.3 µM, […]) read?
Answer: Its value is -13.01%.

Question: Which “Percent Effect” value (30 µM, 30.03 µM) does the source give for CN(Cc1ccncc1)Cc1cnn(-c2ccc(F)cc2)c1 here?
Answer: The value was -38.94%.

Question: With O=C(Cc1ccccc1Cl)Nc1cc(N2CCCC2)ncn1 as the compound, how does the “Percent Effect” value (30 µM, 30.03 µM) read?
Answer: Its value is -11.61%.

Question: How did the “Percent Effect” value (30 µM, 30.03 µM) turn out when O=C(Cc1c(F)cccc1Cl)Nc1cc(N2CCCC2)ncn1 was run?
Answer: The value was -1.859%.

Question: For O=C(Cc1c(F)cccc1Cl)Nc1cc(N2CCOCC2)ncn1, which “Percent Effect” value (30 µM, 30.03 µM) is on record?
Answer: Its value is 100.3%.

Question: Which “Percent Effect” value (30 µM, 30.03 µM) does the source give for COCc1ccc(C(=O)N2CCC(Oc3ccccc3)(C(=O)O)CC2)o1 here?
Answer: Its value is -16.4%.

Question: How did the “Percent Effect” value (30.3 µM, […]) turn out when Cc1cccc(OCc2ccc(C(=O)N3N=CCC3(O)C(F)(F)F)o2)c1 (stereo not given) was run?
Answer: Its value is 67.46%.

Question: How did the “Percent Effect” value (30 µM, 30.03 µM) turn out when COc1ccc(C(=O)N2CCC(Oc3cccc(C)c3)(C(=O)O)CC2)o1 was run?
Answer: Its value is -24.59%.

Question: With O=C(Cc1ccc(Cl)cc1)N1CCC(O)(C(F)(F)F)C1 (stereo not given) as the compound, how does the “Percent Effect” value (30.3 µM, […]) read?
Answer: The value was -19.5%.

Question: Which “Percent Effect” value (30.3 µM, […]) does the source give for O=C(c1ccc(COc2ccc(Cl)cc2)o1)N1N=CCC1(O)C(F)(F)F (stereo not given) here?
Answer: The value was 99.58%.

Question: For O=C(c1ccc(COc2ccccc2Cl)o1)N1N=CCC1(O)C(F)(F)F (stereo not given), which “Percent Effect” value (30.3 µM, […]) is on record?
Answer: The value was 31%.

Question: For COc1c(CNCc2ccc(C(=O)N(C)C(C)C)cc2)c(C)nn1C, which “Percent Effect” value (10 µM) is on record?
Answer: The value was -22.99%.

Question: With Cc1c(CNCc2nn(-c3ccccc3)c3c2CCC3)cc(C#N)n1C as the compound, how does the “Percent Effect” value (30 µM, 30.03 µM) read?
Answer: Its value is -10.92%.

Question: With COc1ccccc1CNCc1nn(-c2ccccc2)c2c1CCC2 as the compound, how does the “Percent Effect” value (30 µM, 30.03 µM) read?
Answer: The value was 105.2%.

Question: With Cc1noc(C)c1CNCc1nn(-c2ccccc2)c2c1CCC2 as the compound, how does the “Percent Effect” value (30 µM, 30.03 µM) read?
Answer: Its value is -40.9%.

Question: With Cc1cncc(C(=O)N2CCO[C@H]3[C@H](OCCN(C)C)CC[C@@H]32)c1.O=C(O)C(F)(F)F.O=C(O)C(F)(F)F as the compound, how does the “Percent Effect” value (30.3 µM, […]) read?
Answer: The value was -21.9%.

Question: With Cc1n[nH]c(C)c1C1COCCN1C(=O)c1cc(F)ccc1F (stereo not given) as the compound, how does the “Percent Effect” value (30.3 µM, […]) read?
Answer: The value was -0.3197%.

Question: CNC(=O)CN1CC[C@H]2CN(C(=O)c3cccn3C)C[C@H]2C1.O=C(O)C(F)(F)F was tested. Which “Percent Effect” value (30.3 µM, […]) did it give?
Answer: The value was -42.42%.

Question: With OC1COCCN(Cc2cc(-c3ccccc3OC(F)(F)F)no2)C1 (stereo not given) as the compound, how does the “Percent Effect” value (30 µM, 30.03 µM) read?
Answer: The value was -31.26%.

Question: NC1CCCCN(Cc2cc(-c3ccccc3OC(F)(F)F)no2)C1 (stereo not given) was tested. Which “Percent Effect” value (30 µM, 30.03 µM) did it give?
Answer: Its value is 101.5%.

Question: With N[C@@H]1CCN(Cc2cc(-c3ccccc3OC(F)(F)F)no2)C[C@H]1O as the compound, how does the “Percent Effect” value (30 µM, 30.03 µM) read?
Answer: The value was -20.57%.

Question: O=C(O)C(F)(F)F.O=C(O)C(F)(F)F.c1ccc(OCc2nnc3n2CCN(CC2CC2)C3)nc1 was tested. Which “Percent Effect” value (30 µM, 30.03 µM) did it give?
Answer: The value was 16.25%.

Question: How did the “Percent Effect” value (30.3 µM, […]) turn out when CC(C)Oc1ncccc1CNC(=O)N1CCC1 was run?
Answer: Its value is -18.33%.

Question: Which “Percent Effect” value (30 µM, 30.03 µM) does the source give for COc1ccc(C)cc1CCNS(=O)(=O)c1ccc2c(c1)CCC(=O)N2 here?
Answer: The value was -47.2%.

Question: How did the “Percent Effect” value (30 µM, 30.03 µM) turn out when COc1ccc(C)cc1C(C)NS(=O)(=O)c1ccc2c(c1)CCC(=O)N2 (stereo not given) was run?
Answer: The value was -36.95%.

Question: For COc1ccc(C(C)NS(=O)(=O)c2ccc3c(c2)CCC(=O)N3)cc1F (stereo not given), which “Percent Effect” value (30 µM, 30.03 µM) is on record?
Answer: Its value is 95.9%.

Question: CC(CN1CCOCC1)OC(=O)c1ccccc1Cl.Cl (stereo not given) was tested. Which “Percent Effect” value (30 µM, 30.03 µM) did it give?
Answer: Its value is -53.51%.

Question: With CC(C)N(C)Cc1cnc2n1CCN(Cc1ccc(F)cc1)C2.O=C(O)C(F)(F)F.O=C(O)C(F)(F)F as the compound, how does the “Percent Effect” value (30.3 µM, […]) read?
Answer: Its value is 5.253%.

Question: Cc1c(C(=O)N2CCN(c3ncccn3)CC2)n(C)c2ccc(Cl)cc12 was tested. Which “Percent Effect” value (30.3 µM, […]) did it give?
Answer: The value was 36.3%.

Question: With Cc1c(C(=O)N2CCN(c3ccccn3)CC2)n(C)c2ccc(Cl)cc12 as the compound, how does the “Percent Effect” value (30.3 µM, […]) read?
Answer: Its value is 79.78%.

Question: With Cc1c(C(=O)N2CCN(C)CC2)n(C)c2ccc(Cl)cc12 as the compound, how does the “Percent Effect” value (30.3 µM, […]) read?
Answer: Its value is 12.9%.

Question: Cn1ccnc1CN1CCC2(CC1)Cc1ccccc1CNC2=O.O=C(O)C(F)(F)F was tested. Which “Percent Effect” value (30.3 µM, […]) did it give?
Answer: The value was -47.04%.

Question: CCC(=O)NC(Cc1cc(N(C)C)nc(C2CC2)n1)c1ccccc1 (stereo not given) was tested. Which “Percent Effect” value (30.3 µM, […]) did it give?
Answer: The value was 13.14%.

Question: For CC(C)C(=O)NC(Cc1cc(N(C)C)nc(C2CC2)n1)c1ccccc1 (stereo not given), which “Percent Effect” value (30.3 µM, […]) is on record?
Answer: The value was 30.74%.

Question: With CN(C)c1cc(CC(NC(=O)C2CC2)c2ccccc2)nc(C2CC2)n1 (stereo not given) as the compound, how does the “Percent Effect” value (30.3 µM, […]) read?
Answer: Its value is 52.69%.

Question: CC(C)(C)CN1CC(COc2ccccc2)Oc2ccncc2S1(=O)=O (stereo not given) was tested. Which “Percent Effect” value (30.3 µM, […]) did it give?
Answer: The value was -12.26%.

Question: For O=C(O)C(F)(F)F.c1coc(CN2CCO[C@H]3[C@@H](OCC4CC4)CC[C@@H]32)c1, which “Percent Effect” value (30.3 µM, […]) is on record?
Answer: The value was -12.22%.

Question: How did the “Percent Effect” value (30.3 µM, […]) turn out when Cc1nc(CN2CCN(C)C(=O)C23CCN(C(C)C)CC3)cs1.O=C(O)C(F)(F)F was run?
Answer: Its value is -9.175%.

Question: With Cc1cc2n(n1)CC(CNCc1ccc(Oc3ccccc3)nc1)CN2 (stereo not given) as the compound, how does the “Percent Effect” value (30.3 µM, […]) read?
Answer: The value was 53.59%.

Question: For Fc1ccc(Oc2ccc(CNCC3CNc4ccnn4C3)cn2)cc1 (stereo not given), which “Percent Effect” value (30.3 µM, […]) is on record?
Answer: The value was 22.41%.

Question: And the “Percent Effect” value (10 mM, 10 mM as filed; unlikely as a test dose)?
Answer: Its value is -33.28%.

Question: Cc1cc2n(n1)CC(CNCc1ccc(OCC3CC3)nc1)CN2 (stereo not given) was tested. Which “Percent Effect” value (30.3 µM, […]) did it give?
Answer: The value was 69.29%.

Question: And the “Percent Effect” value (10 mM, 10 mM as filed; unlikely as a test dose)?
Answer: The value was -5.536%.

Question: How did the “Percent Effect” value (30.3 µM, […]) turn out when c1cc(CNCC2CNc3ccnn3C2)cc(OC2CCCC2)n1 (stereo not given) was run?
Answer: The value was 16.86%.

Question: For COc1ccc(CNCC2CNc3cc(C)nn3C2)cn1 (stereo not given), which “Percent Effect” value (30.3 µM, […]) is on record?
Answer: Its value is 11.94%.

Question: Which “Percent Effect” value (30 µM, 30.03 µM) does the source give for c1cc2n(n1)CC(CNCc1ccc(OC3CCCCC3)nc1)CN2 (stereo not given) here?
Answer: Its value is 28.54%.

Question: Which “Percent Effect” value (30.3 µM, […]) does the source give for COCCOc1ccc(CNCC2CNc3cc(C)nn3C2)cn1 (stereo not given) here?
Answer: The value was 6.502%.

Question: For Cc1ccc(CNCC2CNc3cc(C)nn3C2)cn1 (stereo not given), which “Percent Effect” value (30.3 µM, […]) is on record?
Answer: The value was -20.04%.

Question: c1ccc(Oc2ccc(CNCC3CNc4ccnn4C3)cn2)cc1 (stereo not given) was tested. Which “Percent Effect” value (30.3 µM, […]) did it give?
Answer: The value was 59.34%.

Question: And the “Percent Effect” value (10 mM, 10 mM as filed; unlikely as a test dose)?
Answer: The value was -30.66%.

Question: Cc1cc2n(n1)CC(CNCc1ccc(-n3cccn3)nc1)CN2 (stereo not given) was tested. Which “Percent Effect” value (30 µM, 30.03 µM) did it give?
Answer: The value was -7.458%.

Question: Which results are given for c1cc2n(n1)CC(CNCc1ccc(OC3CCCC3)nc1)CN2 (stereo not given)?
Answer: Percent Effect (30.3 µM, […]): 80.85%; Percent Effect (10 mM, 10 mM as filed; unlikely as a test dose): 9.3%

Question: Fc1cccc(Oc2ccc(CNCC3CNc4ccnn4C3)cn2)c1 (stereo not given) was tested. Which “Percent Effect” value (30 µM, 30.03 µM) did it give?
Answer: Its value is 11.44%.

Question: For O=C(Nc1cccn(Cc2ccc(F)cc2)c1=O)c1csnn1, which “Percent Effect” value (30 µM, 30.03 µM) is on record?
Answer: Its value is -24.79%.

Question: How did the “Percent Effect” value (10 µM) turn out when CN(C(=O)Cc1ccccc1Cl)C1CCN(c2ccccn2)CC1 was run?
Answer: The value was -27.72%.

Question: What about the “Percent Effect” value (30.3 µM, […]) of the same compound?
Answer: The value was 20.76%.

— ChEMBL document CHEMBL3988442, “University of Dundee, Small-Polar-MMV Screening Library” (2021)
